Measured values as given in PubChem BioAssay (NCI).
This is part of a sample that, as a whole, favours compounds with a hit. Of some 79,000 tested, about 15% had one in any assay. Calls of active or inactive are those of the source. No stated cut-off is given here; in the data, active means growth inhibition above about 70%; inactive means the rest. Where a SMILES comes first, the peptide text is derived from it.

How the values were obtained:
[1] = NCI Yeast Anticancer Drug Screen. Data for the rad50 strain (AID 155);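 further: 0% = growth of vehicle-only cultures of the same strain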; conditions: S. cerevisiae rad50 strain growth inhibition; at 50.0 µM; stronger effect = higher value
In short: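 Cells are treated with compound, grown, and their growth is then scored against vehicle-only cultures of the same repair-deficient yeast strain.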

[2] = NCI Yeast Anticancer Drug Screen. Data for the mec2-1 strain (AID 157); conditions: S. cerevisiae mec2-1 strain, at 50.0 µM, stronger effect = higher value
In short: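 Each compound was tested on mec2-1 yeast, a strain altered in DNA damage repair or cell cycle control. Growth inhibition is reported relative to vehicle.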

[3] = NCI Yeast Anticancer Drug Screen. Data for the sgs1 mgt1 strain (AID 161);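 further: 0% = growth of cultures given vehicle only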; conditions: S. cerevisiae sgs1 mgt1 strain, at 50.0 µM, stronger effect = higher value
In short: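 Read-out: growth inhibition vs vehicle controls. Cells: mutant yeast strain deficient in DNA damage repair.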

[4] = NCI Yeast Anticancer Drug Screen. Data for the cln2 rad14 strain (AID 165);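 further: 0% = growth equal to vehicle treated cultures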; conditions: S. cerevisiae cln2 rad14 strain, at 50.0 µM, stronger effect = higher value
In short: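 Test compounds were added to cln2 rad14 yeast cultures; inhibition of growth was then determined by comparison with vehicle treatment.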

[5] = NCI Yeast Anticancer Drug Screen. Data for the bub3 strain (AID 167); conditions: S. cerevisiae bub3 mutant strain, at 50.0 µM, stronger effect = higher value
In short: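 Part of a panel of yeast mutants defective in DNA damage repair or cell cycle regulation. Each strain is grown with compound, and inhibition is calculated relative to solvent-treated cultures.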

[6] = NCI Yeast Anticancer Drug Screen. Data for the mlh1 rad18 strain (AID 175); conditions: S. cerevisiae mlh1 rad18 strain growth inhibition; at 50.0 µM; stronger effect = higher value
In short: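 Inhibition values reflect reduced growth of mutant yeast versus vehicle-treated controls following compound exposure; the mutations affect DNA damage repair.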

Measured: growth inhibition

Cc1cc(C)c(F)c(C)c1N
inactive: [1] -32.5% | [2] 17.6% | [3] -22% | [4] -19.4% | [5] -22.1% | [6] -4.3%

c1cc(-c2cc(-c3cc(-c4ccncc4)n[nH]3)[nH]n2)ccn1
inactive: [1] 9.45% | [2] -2.6% | [3] 8.45% | [4] 3.3% | [5] -13.8% | [6] 4.6%

CN(Cc1cccc(Cl)c1)C(=O)NC(C)(C)C
inactive: [1] 2.85% | [2] -6.85% | [3] 15.8% | [4] 4.2% | [5] 14.6% | [6] 0.05%

CC(=O)OCC1OC(OCC(OC(C)=O)C(OC(C)=O)C(OC(C)=O)c2cnn(-c3ccccc3)n2)C(OC(C)=O)C(OC(C)=O)C1OC(C)=O (stereo not drawn)
inactive: [1] 1.35% | [2] 0.2% | [3] 2.65% | [4] -15.2% | [5] 12.4% | [6] 6.5%

O=C(CCC(=O)Nc1ccc(Cl)c(Cl)c1)CC(=O)c1ccc(F)cc1
inactive: [1] -17.4% | [2] -9.4% | [3] 14.4% | [4] 4.3% | [5] 19.1% | [6] -1.65%

CCCCN(CCCC)CCCNC(=O)OCC
inactive: [1] -4.2% | [2] -22.9% | [3] -7% | [4] 14.6% | [5] -26.8% | [6] -6.2%

Cc1ccc(NC(=O)C2CCN(C)CC2)cc1
inactive: [1] -14.3% | [2] -15% | [3] -16.7% | [4] -23.4% | [5] -8.7% | [6] 7.85%

Cc1cccc(C)c1NC(=O)OC(C)C
inactive: [1] 4.8% | [2] 5.65% | [3] -28.3% | [4] -32.5% | [5] 11.8% | [6] -12.7%

COc1ccccc1Nc1nc(NNC(=O)Cc2ccccc2)nc(NNC(=O)c2ccncc2)n1
inactive: [1] 27.4% | [2] 36.2% | [3] 25.3% | [4] 17.6% | [5] 22.7% | [6] 25.6%

COC(OC)(c1ccccc1)c1ccccc1
inactive: [1] -33% | [2] -27.4% | [3] -33% | [4] -11.1% | [5] -40.6% | [6] -18.6%

O=c1[nH]c(=O)n(C2CC3OCC3O2)cc1F (stereo not drawn)
inactive: [1] -14.2% | [2] 35.7% | [3] -9.05% | [4] 20.1% | [5] -13.5% | [6] 11.2%

COC(=O)CCSc1ccccc1
inactive: [1] 0.55% | [2] -12% | [3] 5.45% | [4] 6.7% | [5] -15.1% | [6] -7.6%

O=C(/C=C/c1ccc(F)c(F)c1)OCCc1ccccc1
inactive: [1] 28.1% | [2] 29% | [3] 32.7% | [4] 28.9% | [5] 40.9% | [6] 27.2%

CC(N)C(=O)NC(C)P(=O)(O)O (stereo not drawn)
inactive: [1] 2.7% | [2] 1.4% | [3] -7.15% | [4] -73% | [5] 9.05% | [6] 8.2%

COc1cc(C)c2c([N+](=O)[O-])cc([N+](=O)[O-])c(OC)c2n1
inactive: [1] 12% | [2] 17.9% | [3] 4% | [4] 3.85% | [5] -10.2% | [6] 7.05%

COCCC(N)C(=O)O (stereo not drawn)
inactive: [1] 6% | [2] -13.3% | [3] -15% | [4] -22.8% | [5] -11.6% | [6] 2.65%

Nc1ccc(S(=O)(=O)N(CCO)CCO)cc1
inactive: [1] -2.65% | [2] -28.2% | [3] -20.9% | [4] -6.95% | [5] -18.8% | [6] -12.3%

O=C(c1ccccc1)N1C2C3CC(OCc4ccccc4)(OCc4ccccc4)C(O3)C21 (stereo not drawn)
inactive: [1] -8.35% | [2] -3.3% | [3] -16.4% | [4] -12.6% | [5] 16.8% | [6] -9.95%

O=C(CC(=O)c1ccccc1)CC(=O)c1ccc(C(=O)CC(=O)CC(=O)c2ccccc2)cc1
inactive: [1] 29.4% | [2] 1.3% | [3] 30.9% | [4] 0.85% | [5] -1.8% | [6] 22.4%

Cc1cc2c(=O)cc(-c3ccc(Cl)cc3Cl)oc2c(C(=O)O)c1C
inactive: [1] -19.6% | [2] 10.9% | [3] 9% | [4] 23.6% | [5] 11.6% | [6] 29.5%

Cc1ccc(C(=O)CC2(O)C(=O)Nc3ccccc32)cc1 (stereo not drawn)
inactive: [1] 25.4% | [2] 17.4% | [3] 22.4% | [4] 16.9% | [5] 14.3% | [6] 20.9%

O=C(NCc1ccco1)Nc1ccccc1
inactive: [1] -5.8% | [2] -21.2% | [3] -11.7% | [4] -36% | [5] 7.1% | [6] -7.55%

CC(C)CC(NC(=O)C(Cc1ccccc1)NC(=O)CNC(=O)CN)C(=O)O (stereo not drawn) (H-GGFL-OH; configuration not given here)
inactive: [1] -1.55% | [2] -4.05% | [3] -11.4% | [4] -5.05% | [5] -1.9% | [6] -12.4%

CCCC(N)C(=O)NC(Cc1c[nH]c2ccccc12)C(=O)O (stereo not drawn)
inactive: [1] -23.9% | [2] -6.65% | [3] -12% | [4] -0.3% | [5] 0.9% | [6] 2.05%

CC(=O)OCC(C)(C)COC(C)=O
inactive: [1] 2.6% | [2] 1.65% | [3] -11.6% | [4] -7.9% | [5] -5.25% | [6] -11.2%

CCOC(=O)NCC(Cl)(Cl)Cl
inactive: [1] -4.6% | [2] 0.25% | [3] -11.1% | [4] -51.4% | [5] 6.6% | [6] -6.7%

CC(C)(Oc1ccc(/C=C/C(=O)c2ccc(Cl)cc2)cc1)C(=O)Nc1c(Cl)cccc1Cl
inactive: [1] 0.85% | [2] -2.05% | [3] 2.6% | [4] 12.1% | [5] 12.8% | [6] 19%

COc1ccc(C(C)(O)c2cc3ccccc3n2S(=O)(=O)c2ccccc2)cc1 (stereo not drawn)
inactive: [1] -8.95% | [2] -12.3% | [3] -0.9% | [4] -14.3% | [5] 0.75% | [6] 18.4%

O=[S@@]1Nc2cc3ccccc3cc2S1
inactive: [1] 23.2% | [2] -3.35% | [3] 17.6% | [4] 17.1% | [5] -14.9% | [6] 39.2%

CN(C)c1nc2nc[nH]c2c(=S)n1C
inactive: [1] 7.45% | [2] 6% | [3] 4.1% | [4] 24.6% | [5] -9.6% | [6] 0.15%

COC(=O)C1CC(=O)N(C)c2sc(C)c(C)c2C1=O (stereo not drawn)
active: [1] 83.9% | [2] 94.5% | [3] 89% | [5] 87.7% | [6] 95.7%
inactive: [4] 36.5%

Cc1ccc(C(=O)N/N=C/c2ccc(N(C)C)cc2Cl)cc1
inactive: [1] 39.5% | [2] 20.2% | [3] 16.4% | [4] 22.9% | [5] 61% | [6] 21.9%

FC(F)(F)C(c1ccc(Cl)cc1)c1ccc(Cl)cc1
inactive: [1] 42.6% | [2] 28.8% | [3] 40.6% | [4] 34.5% | [5] 5.95% | [6] 30.6%

O=c1oc2c(-c3c(O)c(=O)oc4ccccc34)cc(O)cc2s1
inactive: [1] 10.3% | [2] 14.6% | [3] 22.9% | [4] 17.1% | [5] 10% | [6] 36%

COc1cc(OC)c2c3c(OC)cc(OC)c4c(=O)c(O)c(C[C@@H](C)O)c(c5c(C[C@@H](C)O)c(O)c(=O)c1c25)c43
inactive: [1] 66.8% | [2] 46.4% | [3] 37% | [4] -4.45% | [5] 34.4% | [6] 54.9%

CCO/C=C1\SC(=S)N(CCc2ccc(OC)c(OC)c2)C1=O
inactive: [1] -0.85% | [2] -6.85% | [3] -10.9% | [4] -2.2% | [5] -5.6% | [6] -10.5%

COc1ccccc1/C=N/NC(=O)CCCCCCCCC(=O)N/N=C/c1ccccc1OC
inactive: [1] 0.95% | [2] -4% | [3] -4.4% | [4] -11.2% | [5] -5.5% | [6] 14.5%

COc1cc(CC(=O)O)ccc1O
inactive: [1] 11.8% | [2] -21.3% | [3] -26.7% | [4] -18.4% | [5] 1.45% | [6] -0.55%

ClC(Cl)(Cl)CC(Br)c1ccccc1 (stereo not drawn)
inactive: [1] -1.55% | [2] -8.8% | [3] 7.55% | [4] -22.9% | [5] -6.9% | [6] 2.25%

Clc1ccccc1C1Nc2ccccc2S1 (stereo not drawn)
inactive: [1] 39.7% | [2] 17.6% | [3] 48.2% | [4] -7.75% | [5] 13.3% | [6] 38.2%

CCOC(=O)c1c(-c2ccc(OC)cc2)c(C#N)c(=S)n(C2OC(COC(C)=O)C(OC(C)=O)C(OC(C)=O)C2OC(C)=O)c1-c1ccccc1 (stereo not drawn)
inactive: [1] -4.6% | [2] 0.05% | [3] -3.2% | [4] 21.6% | [5] 11.9% | [6] 13.4%

O=C(O)c1[nH]c2ccccc2c(=O)c1-c1ccccc1
inactive: [1] 11.7% | [2] -31.5% | [3] 0.95% | [4] -14.3% | [5] 1.05% | [6] -19.4%

COC1=CC(=O)N(C(=O)C2CSC(C(CO)NC(=O)c3csc(/C=N/O)n3)=N2)C1 (stereo not drawn)
inactive: [1] 1.85% | [2] -11.3% | [3] 8.9% | [4] -4.15% | [5] -6.25% | [6] 19.9%
